Screening results from PubChem.
Shown are actives, neighbours in structure and some others; about 14% of the full set was active somewhere.
HCV inh: qHTS Assay for Inhibitors of Hepatitis C Virus (HCV); Huh7.5.1 HCVcc-Cre infection, luciferase reporter, 44 h; Potency, µM (highest dose often 41.8 µM), without a hit: at the top dose activity change, negative = inhibition, most hits filed as inhibitors; hit rate 3.4% among 340,000; AID 651820, 2012; also: potency is read from the fitted curve at half-maximal effect; % is scaled to controls: 0 for no effect and ±100 for the full control effect
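Cells seeded at 1,000/well and cultured 4 h, then compounds added followed by HCVcc-Cre virus (~0.5 moi). After 44 h further culture, luciferase substrate was added, plates held 15 min at room temperature, and luminescence read for 15 sec.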
Pf growth 96h: Primary qHTS for delayed death inhibitors of the malarial parasite plastid, 96 hour incubation. hit rate 6.9% among 320,000. P. falciparum luciferase reporter growth, 96 h. AID 504834, 2011. Potency, µM (highest dose often 28.7 µM), for the others: at the highest dose activity change, negative = inhibition, actives largely listed as inhibitors; also: potency is read from the fitted curve at half-maximal effect; % is scaled to controls: 0 for no effect and ±100 for the full control effect
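Plates of compound plus infected erythrocytes (2% hematocrit, 0.05% parasitemia final) incubate 96 hours, 37 C, 5% CO2. Detection reagent added; reduced luminescence from the parasites' luciferase reporter flags inhibition.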
MARV entry inh: qHTS for inhibitors of binding or entry into cells for Marburg Virus; Marburg virus pseudotyped entry inhibition, cell reporter; Potency, µM (top dose mostly 37.8 µM), without a hit: top-dose activity change, negative = inhibition, usual class: inhibitors; hit rate 1.8% among 300,000; AID 540276, 2011; calls by dose curve; tested in HEK293 cells; also: potency is read from the fitted curve at half-maximal effect; % is scaled to controls: 0 for no effect and ±100 for the full control effect
Pf growth 48h: Primary qHTS for delayed death inhibitors of the malarial parasite plastid, 48 hour incubation; AID 504832, 2011; Potency, µM (top dose mostly 28.7 µM), for the others: at the highest dose activity change, negative = inhibition, most hits filed as inhibitors; hit rate 5.9% among 310,000; P. falciparum luciferase growth in erythrocytes, 48 h; also: potency is read from the fitted curve at half-maximal effect; % is scaled to controls: 0 for no effect and ±100 for the full control effect
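Parasite viability was followed by luminescence of a genomically integrated firefly luciferase. Cultures held 0.1% parasitemia at 2% hematocrit (final), incubated under 5% CO2 at 37 C.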
LASV entry inh: qHTS for Inhibitors of binding or entry into cells for Lassa Virus | Lassa virus pseudotype entry inhibition, cell reporter | Potency, µM (series often up to 37.9 µM), for the others: at the top dose activity change, negative = inhibition, actives largely listed as inhibitors | hit rate 1.2% among 300,000 | AID 540256, 2011; calls by dose curve; tested in HEK293 cells; also: potency is read from the fitted curve at half-maximal effect; % is scaled to controls: 0 for no effect and ±100 for the full control effect; nearly all actives have a fitted effect of over 50% in size
HCMV antiviral: qHTS Assay for inhibitors of the human cytomegalovirus (HCMV); hit rate 4.5% among 410,000; HFF cells, HCMV-luciferase reporter, 72 h; hits give low values; AID 1259415, 2018; activity change, negative = inhibition, % at 57.5 µM; in the data active = activity change below about -60%; inconclusive = no clear call, values can overlap the other calls; inactive = above about -39%; also: % is scaled to controls: 0 for no effect and ±100 for the full control effect
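Human foreskin fibroblasts infected with luciferase-reporter HCMV at MOI 1 PFU/cell, compounds at two doses. Luciferase measured 72 h post infection; normalized to buffer-only basal and Salinomycin (10uM) controls.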
HCV inh confirm: qHTS Assay for Inhibitors of Hepatitis C Virus (HCV): Confirmation Assay for Cherry-picked Compounds | shares compounds with HCV inh | HCVcc-Cre infectious virus cell assay, luciferase, inhibition | Potency, µM (titrated, usually from 41.8 µM), for the others: top-dose activity, negative = inhibition, actives largely listed as inhibitors | hit rate 78% among 640; also: potency is read from the fitted curve at half-maximal effect; nearly all actives have a fitted effect of over 80% in size
HCV host tox: qHTS Assay for Inhibitors of Hepatitis C Virus (HCV): Cytotoxicity Counterscreen for Cherry-picked Compounds | shares compounds with HCV inh | HCV host cell line cytotoxicity counterscreen | AID 720576, 2013 | hit rate 22% among 640 | Potency, µM (top dose mostly 41.8 µM), for inactives: at the top dose activity change, negative = cytotoxicity, actives largely listed as inhibitors;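 also: potency is read from the fitted curve at half-maximal effect; 44 h compound exposure; % is scaled to controls: 0 for no effect and ±100 for the full control effect; nearly all actives have a fitted effect of over 55% in size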
* hit, by the source's call; [ ] = dose if it differs, or a comment. Unless noted, calls follow the shape of the dose curve; as a rule, active = well fitted curve in the direction sought with a large enough effect; inconclusive = small, poorly fitted or top-dose-only effect, or another doubt; inactive = no such curve, though single readings can be large; an effect the other way counts as inactive or inconclusive.

What do the screens show for `COc1cccc(OCc2nnc(SCC(=O)OC3CCCCC3)n2C)c1`?
HCV inh: 11%; Pf growth 96h: 17%; MARV entry inh: 27%; Pf growth 48h: inconclusive; LASV entry inh: 13%; HCMV antiviral: 0

What do the screens show for `C/C(CC1CC2=C(CC1(C)C)C(C)(C)CCC2)=N\NC(N)=S` (stereo not given)?
HCV inh: 5.6µM*; Pf growth 96h: 1µM*; MARV entry inh: inconclusive; LASV entry inh: inconclusive; HCMV antiviral: -65*; HCV inh confirm: 14µM*; HCV host tox: inconclusive

How did CCO[C@H]1OC(C(=O)N2CCCCCCC2)=C[C@@H](c2csc3ccccc23)[C@@H]1CCCO do in these assays?
HCV inh: -1%[8.37 µM]; Pf growth 96h: inconclusive; Pf growth 48h: 15%; HCMV antiviral: -7

Results for CCOc1ccc2nc(Cl)c(CN(C(=O)c3cnccn3)C3CCCC3)cc2c1 ?
HCV inh: inconclusive; Pf growth 96h: 14%; MARV entry inh: 11%[46.1 µM]; Pf growth 48h: inconclusive; LASV entry inh: 14%; HCMV antiviral: 4

Results for CCc1ccc(NC(=O)CN(c2ccc(C)cc2)S(=O)(=O)c2cccs2)cc1 ?
MARV entry inh: 5%[46.1 µM]; LASV entry inh: -16%[46.1 µM]; HCMV antiviral: -20

Results for Cc1cc(/C=C2\SC(=S)N(C)C2=O)c(C)n1-c1cccc(O)c1 ?
HCV inh: 4.5µM*; Pf growth 96h: 1%; Pf growth 48h: -31%; HCMV antiviral: -92*; HCV inh confirm: 25µM*; HCV host tox: 25µM*

What do the screens show for `O=C(c1ccc2c(c1)N(Cc1cccc(Cl)c1)C(=O)c1ccccc1S2(=O)=O)N1CCN(c2cccc(C(F)(F)F)c2)CC1`?
LASV entry inh: -12%[46.1 µM]; HCMV antiviral: -12

How did Cn1c2ccccc2c(=O)c2ccc(C#Cc3ccc(N)cc3)cc21 do in these assays?
HCV inh: 6.3µM*; Pf growth 96h: 9.3µM*; Pf growth 48h: -25%; HCMV antiviral: inconclusive; HCV inh confirm: 22µM*; HCV host tox: 41%

Results for CC(C)CN(CCCNC(=O)c1cc(-c2cccs2)nc2ccccc12)CC(C)C ?
MARV entry inh: inconclusive; LASV entry inh: 1%[46.1 µM]; HCMV antiviral: -10

What do the screens show for `COc1cccc(NC(=O)COC(=O)c2ccccc2C(=O)N(C)c2ccccc2)c1`?
HCV inh: inconclusive; Pf growth 96h: -29%; MARV entry inh: 1%; Pf growth 48h: inconclusive; LASV entry inh: -10%; HCMV antiviral: -23

What do the screens show for `Cc1cc(=O)n(Cc2c(F)cccc2Cl)c2c1c(C)nn2C`?
LASV entry inh: 6%[46.1 µM]; HCMV antiviral: -8

What do the screens show for `C=C(c1ccccc1Cl)[n+]1ccccc1`?
HCV inh: 4.5µM*; Pf growth 96h: 1.7µM*; MARV entry inh: inconclusive; Pf growth 48h: 2.9µM*; LASV entry inh: -12%; HCMV antiviral: -60*; HCV inh confirm: 7µM*; HCV host tox: 25µM*

What do the screens show for `COc1cc(OC)c(NC(=O)Nc2ccc(OC)c(OC)c2)cc1Cl`?
HCV inh: 2.5µM*; Pf growth 96h: -26%; MARV entry inh: inconclusive; Pf growth 48h: -9%; LASV entry inh: 25%; HCMV antiviral: -29; HCV inh confirm: -21%; HCV host tox: -25%

What do the screens show for `Cc1ccc(C)c(N2CCN(CCCNC(=O)c3ccc4nc(CCc5ccccc5)oc4c3)CC2)c1`?
LASV entry inh: inconclusive; HCMV antiviral: -14

What do the screens show for `NS(=O)(=O)c1ccc(N=Nc2ccc(O)c3ncccc23)cc1`?
HCV inh: 3.5µM*; Pf growth 96h: inconclusive; Pf growth 48h: 2.6µM*; HCMV antiviral: -97*; HCV inh confirm: 7.9µM*; HCV host tox: 8.9µM*

Results for C=CCc1ccc(OCCOc2cccc3ccc(C)nc23)c(OC)c1 ?
HCV inh: 8.9µM*; Pf growth 96h: inconclusive; MARV entry inh: inconclusive; Pf growth 48h: inconclusive; LASV entry inh: -9%; HCMV antiviral: 118; HCV inh confirm: 13µM*; HCV host tox: 24%

Results for CC(C)(C)OC(=O)COc1cc(O)c2c(=O)cc(-c3ccccc3)oc2c1 ?
HCV inh: inconclusive; Pf growth 96h: inconclusive; MARV entry inh: inconclusive; Pf growth 48h: inconclusive; LASV entry inh: inconclusive; HCMV antiviral: inconclusive; HCV inh confirm: 28µM*; HCV host tox: -29%

Results for COc1cc(CCC(O)CC(=O)CCc2ccccc2)ccc1O (stereo not given) ?
HCV inh: 1.1µM*; Pf growth 96h: 0%; Pf growth 48h: 33%; HCMV antiviral: 3; HCV inh confirm: -23%; HCV host tox: 33%

How did CCN(CC)c1ccc(/C=N/NC(=O)c2ccoc2C)c(O)c1 do in these assays?
HCV inh: 2.8µM*; Pf growth 96h: inconclusive; Pf growth 48h: 1.3µM*; HCMV antiviral: -100*; HCV inh confirm: 7µM*; HCV host tox: 7.9µM*

What do the screens show for `COCCN1C(=O)C2=C(C1=O)C1N(C)c3ccccc3[C@@]13C[C@@H](CO)N=C3N2` (stereo not given in full)?
MARV entry inh: 25%[14.2 µM]

What do the screens show for `C=CCNC(=S)N/N=C/c1ccc(C(F)(F)F)cc1`?
HCV inh: 8.9µM*; Pf growth 96h: inconclusive; Pf growth 48h: inconclusive; HCMV antiviral: -86*; HCV inh confirm: 8.9µM*; HCV host tox: 13µM*

What do the screens show for `Cc1ccc(NC(=O)CCC2CC(C)(C)OC2=O)cc1` (stereo not given)?
HCV inh: 4µM*; Pf growth 96h: 2%; MARV entry inh: 14%; Pf growth 48h: 23%; LASV entry inh: 0%[46.1 µM]; HCMV antiviral: 0; HCV inh confirm: 1%; HCV host tox: -2%
